# Screening results as filed in PubChem.
# Myeloid diff MLP – myeloid differentiation induction | ER-HoxA9 myeloid progenitors, lysozyme-GFP differentiation, flow cytometry | calls only at 10 µM | 1% of 360,000 active | AID 624256;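 active = normalized GFP-positive differentiation at or above the plate's own cutoff, the solvent-only control mean plus 3 SD; inconclusive = no clear call, values can overlap the other calls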;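 also: cells exposed to compound for four days before flow analysis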
# TPT1 inhibitor – C. albicans TPT1 enzyme inhibition; recombinant caTPT1, FP RNA substrate dephosphorylation; inhibition, % at 5 µM; 0.81% of 300,000 active; AID 1962;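 active = inhibition above the mean of all tested compounds plus 3 SD, set per screening campaign, cut at about 24% in these data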;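 also: plate controls were DMSO alone for no effect and ferristatin control at 100 nM for full effect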
# HNF4A DNA FP – change in binding of human HNF4 alpha to DNA; P41235; HNF4a-FITC DNA binding, fluorescence polarization, 1 h; activity change, % at 10 µM; 0.3% of 360,000 active; AID 1224865; in the data active = activity change above about 30%, passing the limit was not always enough
# Target sequence (P41235 whole entry, looked up): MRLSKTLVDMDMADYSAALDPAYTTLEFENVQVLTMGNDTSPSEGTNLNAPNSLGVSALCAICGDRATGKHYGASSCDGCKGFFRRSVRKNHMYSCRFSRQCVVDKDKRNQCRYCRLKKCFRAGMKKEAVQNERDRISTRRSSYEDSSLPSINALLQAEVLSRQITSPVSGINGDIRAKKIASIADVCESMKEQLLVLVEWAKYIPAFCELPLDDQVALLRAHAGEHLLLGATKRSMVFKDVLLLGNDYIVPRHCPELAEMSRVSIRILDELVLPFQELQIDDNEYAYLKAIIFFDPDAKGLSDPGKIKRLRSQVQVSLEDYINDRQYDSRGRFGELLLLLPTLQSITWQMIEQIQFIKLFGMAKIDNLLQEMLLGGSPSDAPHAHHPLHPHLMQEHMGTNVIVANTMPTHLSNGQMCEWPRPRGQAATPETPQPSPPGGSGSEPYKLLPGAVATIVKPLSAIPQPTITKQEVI
# Rpn11 block – blocks the human proteasome subunit Rpn11; 0.59% of 360,000 active; human 26S proteasome, Ub4-pepOG fluorescence polarization; 20S core pre-blocked with epoxomicin; O00487; inhibition, % at 20 µM;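 active = inhibition at 20 µM, scaled to each plate's controls, above about 33%, limit read from the data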
# caTPT1 confirm – TPT1 (C. albicans) inhibition, confirmation; AID 2149; inhibition, % at 5 µM; shares compounds with TPT1 inhibitor; 74% of 2,400 active; recombinant caTPT1, fluorescence polarization, RNase T1 coupled;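 active = inhibition above the primary screen limit, the mean inhibition of all tested compounds plus 3 SD, cut at about 25% in these data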
# RNase T1 counter – RNase T1 inhibition in TPT1 counter-screen. shares compounds with TPT1 inhibitor. RNase T1 cleavage, fluorescence polarization, 1536-well. inhibition, % at 5 µM. 83% of 2,400 active. AID 2153;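 active = inhibition above the solvent-only control well mean plus 3 SD, limit set per screening run, cut at about 23% in these data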;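 also: plate controls were DMSO wells with enzyme for no effect and wells without RNase T1 for full effect; inhibitors block cleavage so intact labeled substrate keeps polarization high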
# Active calls of the source: *; i = inactive; ? = inconclusive; . = no result given; + = active, no number. Compounds with a hit are over-represented: about 2.1% of the library has one in this group of screens.
SMILES,Myeloid diff MLP,TPT1 inhibitor,HNF4A DNA FP,Rpn11 block,caTPT1 confirm,RNase T1 counter
Cn1c(/C(C#N)=C/c2ccc(-c3ccc(S(N)(=O)=O)cc3)o2)nc2ccccc21,+,118*,-2,-72,120*,121*
CCN(CC)c1ccc(/C=N/N=C(N)N)c(O)c1,.,49*,22,.,93*,103*
O=C(NC12CC3CC(CC(C3)C1)C2)c1cc(F)c(F)c(F)c1F,i,44*,0,0,-4,-3
CCCCN(C)CCNC(=O)c1cc2c(-c3cccc(OC)c3)nn(C)c2s1,i,0,-2,-8,.,.
COc1ccc(N(CC(=O)NC(C)(C)C)S(=O)(=O)c2ccccc2)cc1OC,i,3,-1,-2,.,.
Cc1ccc(NC(=O)C(C)N2CCN(C)CC2)cc1S(=O)(=O)N1CCOCC1 (configuration not stated),i,.,1,2,.,.
Nc1cc(Cl)cc2c1-c1ccc(Cl)cc1C2,i,.,2,7,.,.
CC(C)CN1C(=O)CSCC1(C)C(=O)NCc1ccccc1 (configuration not stated),i,.,-3,.,.,.
COc1ccc(CNC(=O)C2CCC(CNc3c(N4CCC(C)CC4)c(=O)c3=O)CC2)cc1 (configuration not stated),i,1,0,1,.,.
N#C/C(=C\c1ccc(N2CCOCC2)o1)C(=O)NCCc1ccccc1,.,+,188,.,181*,171*
O=C(Cc1ccccc1)Nn1c(O)c(/C=C2\C=Nc3ccccc32)sc1=S,i,139*,53*,36,94*,105*
Cc1cc(/C=C2\SC(=S)N(Cc3ccco3)C2=O)c(C)n1-c1ccccc1,+,102*,45*,.,98*,106*
CCCCNC(=O)c1ccc2nc(CC)c(N(C)Cc3ccc(OC)cc3)n2c1,i,.,-4,-1,.,.
COc1cc(/C=C/C(=O)O)cc(OC)c1,i,-2,-3,-10,.,.
Cc1ccc(C(=O)NN2C(=O)/C(=C/c3cccn3C)SC2=S)cc1,i,79*,88*,.,96*,112*
CCOC(=O)c1c(/N=C/N(C)C)sc(/C=N/Nc2ccccc2)c1-c1ccc(Cl)cc1,i,40*,26,43*,29*,43*
CN(C)c1ncnc2c1C(c1ccccc1)C(C)(C)O2 (configuration not stated),i,.,4,6,.,.
O=C(O)C(Cc1ccccc1)N1C(=O)/C(=C/c2ccccc2)SC1=S (configuration not stated),i,-2,0,-5,.,.
O=c1ccc(-c2ccc(S(=O)(=O)Nc3cccc([N+](=O)[O-])c3)s2)n[nH]1,i,0,-8,-4,.,.
Cc1ccc(-c2nc3sc(C#N)c(N)n3c(=O)c2C#N)cc1,i,24*,30,.,35*,48*
CCCn1nc(C(=O)OCC(=O)NC(C)c2ccccc2)c2ccccc2c1=O (configuration not stated),i,2,0,4,.,.
Cc1cc(C)n(-c2ccc(NC(=O)C3CCCCN3C(=O)c3sccc3C)cc2)n1 (configuration not stated),i,1,2,4,.,.
CCc1ccccc1NS(=O)(=O)c1cc2c3c(c1)CCN3C(=O)CC2,i,.,-4,2,.,.
CC1(C)CC(=O)C=C(Nc2ccc(F)cc2)C1,i,5,2,8,.,.
O=C1CCCCC1C(O)c1ccc(Cl)cc1 (configuration not stated),.,82*,.,.,1,3
SMILES,Myeloid diff MLP,TPT1 inhibitor,HNF4A DNA FP,Rpn11 block,caTPT1 confirm,RNase T1 counter
CN(C)c1ccc(/C=C2\N=C(C(C)(C)C)OC2=O)cc1,i,117*,11,.,129*,140*
COc1ccc(/C=C2\CCn3c2nc2ccccc2c3=O)cc1OC,i,-1,1,-4,.,.
O=C(C[n+]1ccccc1)c1ccc(-c2ccccc2)cc1,i,40*,4,6,4,9
CCCN1C=CC(=CC=C(C#N)C#N)C=C1,i,144*,121,.,165*,161*
CCOc1cc(/C=C(/C#N)C(=O)Nc2ccc(O)cc2)cc(Br)c1O,?,+,54*,.,171*,164*
NNC(=S)Nc1ccc(S(=O)(=O)N2CCOCC2)cc1,i,-4,2,5,.,.
CN1/C(=C\C(=S)NC(=O)c2ccc([N+](=O)[O-])cc2)C(C)(C)c2ccccc21,i,0,3,16,.,.
